# Assay outcomes: PubChem BioAssay, National Center for Advancing Translational Sciences (NCATS)
# Shown are actives, neighbours in structure and some others; about 4.7% of the full set was active somewhere.
# D1 antag = antagonists of human D1 dopamine receptor; P21728; HEK293 TREx D1 cells, calcium flux, dopamine EC80; hits give low values; activity change, negative = inhibition, % at 10 µM; 360,000 compounds, 3.2% hits; in the data active = activity change below about -30%; note: % is set by controls: 0 for no effect and ±100 for the full control effect
# Target sequence (P21728 whole entry, looked up): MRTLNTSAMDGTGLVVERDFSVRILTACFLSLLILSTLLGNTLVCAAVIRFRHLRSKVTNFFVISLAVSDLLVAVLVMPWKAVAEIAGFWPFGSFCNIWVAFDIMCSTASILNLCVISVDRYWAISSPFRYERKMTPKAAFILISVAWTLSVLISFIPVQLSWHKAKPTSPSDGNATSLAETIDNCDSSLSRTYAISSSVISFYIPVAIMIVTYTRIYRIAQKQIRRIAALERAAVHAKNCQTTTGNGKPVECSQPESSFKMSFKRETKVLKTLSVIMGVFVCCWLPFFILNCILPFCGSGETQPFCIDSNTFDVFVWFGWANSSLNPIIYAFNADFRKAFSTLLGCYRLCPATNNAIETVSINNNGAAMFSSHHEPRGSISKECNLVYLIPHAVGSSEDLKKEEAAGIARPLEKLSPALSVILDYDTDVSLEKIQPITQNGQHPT
#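 Compound effects on dopamine-evoked calcium signalling were measured in tetracycline-induced HEK293 Trex D1 cells. Dopamine at EC80 followed a 180 s compound pre-read, and fluorescence was tracked kinetically for 180 s more.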
# D1 ag = agonists of human D1 dopamine receptor. 360,000 compounds, 1% hits. activation, % at 2 µM. HEK293 T-REx D1 cells, calcium flux, agonist mode. P21728; note: 0% is about no effect
#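 Agonism was scored from calcium flux recorded over 180 s (1 read/s) after pintool compound addition, following a 10-cycle baseline. Cells were inducible force-coupled HEK293 TREx D1, plated overnight at 30 C and loaded with no-wash calcium dye.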
# TRHR enhancer = TRH receptor (human) allosteric enhancement | P34981 | TRHR cells, fluo-8 calcium fluorescence, EC20 TRH enhancement | enhancement, % at 2 µM | 360,000 compounds, 0.66% hits; in the data active = enhancement above about 30%; note: 0% is about no effect
#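 Enhancer read-out: after compound pinning and an initial kinetic agonist-mode read, an EC20 of TRH (10 nM final) was injected and fluo-8 calcium signal (Ex 480/Em 530) followed at 1 s/cycle for 100 cycles in TRHR-expressing cells.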
# TRHR ag = agonists of human TRH receptor; TRHR cells, calcium flux fluo-8, FDSS agonist mode; activation, % at 2 µM; 360,000 compounds, 0.18% hits; note: 0% is about no effect
#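 Read-out: compound-evoked intracellular calcium rise in TRHR cells, fluo-8 dye, kinetic FDSS fluorescence at 1 s/cycle following a 10-cycle baseline. Cells cultured overnight before dye loading (30 min–1.5 h, RT).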
# D1 PAM = human D1 dopamine receptor positive modulation; P21728; HEK293 TREx D1 cells, calcium flux, dopamine EC20 potentiation; potentiation, % at 10 µM; 360,000 compounds, 0.036% hits; AID 504651; in the data active = potentiation above about 30%; note: 0% is about no effect
# An asterisk follows results filed as active; . = no result shown; ! = not confirmed by another sample. Cut-off read from the data, not from the text of the source, unless noted: active = activation above about 30%; inactive = the rest.
SMILES,D1 antag,D1 ag,TRHR enhancer,TRHR ag,D1 PAM
CC1=C(C(N)=O)C(c2ccc(Br)cc2)n2nc(CCCO)nc2N1 (stereo not given),0,4,-1,1,-11
CCc1ccc(NC(=O)CSc2n[nH]c(C)c2[N+](=O)[O-])cc1,-48*,15,2,1,-8
COc1cccc(C(=O)N2CC(=O)Nc3ccc(C)cc3C2c2ccc(F)cc2)c1OC (stereo not given),-1,1,-2,0,-1
O=[N+]([O-])c1cccc(P(=O)(O)c2cccc([N+](=O)[O-])c2)c1,5,1,31*,1,-5
Cc1nn(C)c(C)c1S(=O)(=O)N(CC(=O)Nc1ccc(F)cc1F)c1ccc(C(C)C)cc1,-13,0,-7,-1,0
CCC(C)NC(=O)Cn1nc(C(F)(F)F)c2c1CCCC2 (stereo not given),-38*,-1,0,0,-9
COc1ccc2c(c1)CCCN2C(N)=Nc1ccc(Cl)cc1,-44*,49*,-9,14,-10
CC(C)NC(=O)CNc1ccc(C(F)(F)F)cc1[N+](=O)[O-],-30*,2,0,0,-14
O=[N+]([O-])c1ccc(N2CCN(CCOc3nonc3-c3ccccc3)CC2)c(Cl)c1,-7,0,0,0,2
O=S(=O)(O)c1c(NS(=O)(=O)c2ccccc2)ccc2ccccc12,-36*,3,5,2,-7
Cc1cccc(Oc2nccc(C(F)(F)F)c2C(=O)Nc2ccc(F)cc2F)c1,-54*,3,5,0,3
Cc1ccccc1-c1noc(-c2ccc(N3CCN(C)CC3)c([N+](=O)[O-])c2)n1,-2,2,0,0,-2
O=C(Cc1ccccc1)Nc1ccc(SC(F)F)cc1,-40*,4,6,0,-5
CCN1CCC(N(Cc2ccc(F)cc2)C(=O)Nc2ccc(C)c(F)c2)CC1,11,8,7,1,4
COc1ccc(COC(=O)c2c(C)nn(-c3ccccc3)c2Cl)cc1,-37*,25,-9,1,-7
CCCCN(CC)CCNC(=O)C1CCCN(c2ncnc3onc(C)c23)C1 (stereo not given),-30*,-1,-5,1,1
COc1cc(CNC(C)c2ccccc2)cc(Cl)c1OCC(=O)Nc1ccccc1 (stereo not given),.,64*,-1,3,-11
CN(C)S(=O)(=O)c1ccc2c(c1)C(=O)c1cc(S(=O)(=O)N(C)C)ccc1CC2,.,-1,-6,0,-5
CN(C)c1ccc(CNC(=O)CCCN2C(=O)CCn3nc(-c4cn(C)c5ccccc45)cc32)cc1,8,1,6,-1,-2
CCOC(=O)C1=C(C)NC(C)=C(C(=O)OCCNC(=O)c2cccnc2)C1c1cccc([N+](=O)[O-])c1 (stereo not given),1,1,-3,-1,-6
COc1cc(Cn2c(=O)oc3ccc(C)cc32)ccc1OC(C)C,-33*,11,-9,1,-12
COc1ccc(N2CCN(C(=O)c3cc(=O)c4cc(C)c(C)cc4o3)CC2)cc1,-2,-1,-2,0,-8
COc1ccc(S(=O)(=O)N(CC(=O)NCCSc2ccccc2)c2ccc(Cl)cc2)cc1,-8,36*,6,-1,2
Cc1ccc(Cn2c(=O)n(Cc3ccccc3)c(=O)c3oc4ccccc4c32)cc1,10,2,36*,0,-4
Nc1c(C(=O)N/N=C/c2cccnc2)oc2nc(-c3ccccc3)cc(-c3ccco3)c12,-2,1,-1,1,-10
SMILES,D1 antag,D1 ag,TRHR enhancer,TRHR ag,D1 PAM
O=C(c1cnn2c(C(F)(F)F)cc(-c3cccs3)nc12)N1CCN(C(c2ccccc2)c2ccccc2)CC1,-47*,0,-4,-1,-7
CCOc1ccc(-c2cc(CCCC(=O)NCCc3ccc(OCC)c(OCC)c3)no2)cc1,-33*,9,-9,0,-4
N#C/C(N=Nc1ccccc1O)=N\Nc1ccccc1O,-59*,36*,-4,7,-6
OC(CN1CCCCC1)CN1CCCCC1,4,3,11,0,-2
Cc1ccc(NC(=O)COc2ccc(C(=O)c3ccccc3)cc2)c(O)c1,-30*,11,-6,-1,-10
CCN1C(=O)/C(=c2\o/c(=C3\C=Cc4ccccc4N3CC)c(=O)n2CC)SC1=S,9,1,1,0,-5
Cc1ccccc1C(=O)Nc1cccc(OCc2cc(=O)n3cccc(C)c3n2)c1,-2,0,-6,0,-1
Cc1nonc1NC(=O)CSc1nc2c(C)cccc2cc1C#N,-8,43*,1,17,-5
CC(CC(=O)NCc1ccc(Cl)cc1Cl)CC1=NS(=O)(=O)c2ccccc2N1 (stereo not given),-1,21,1,1,-2
CCOC(=O)C1C(=O)NC(c2ccccc2)=NC1c1ccc(Cl)cc1 (stereo not given),-11,1,-3,0,0
CCNC(=S)N(CCO)Cc1cc2cc3c(cc2[nH]c1=O)OCO3,-22,0,34*,0,-2
Cc1nc(-c2ccccc2)sc1C1(C)CC(c2c(Cl)cccc2Cl)=NO1 (stereo not given),-4,7,0,1,-5
Cn1c(=O)n(C)c2cc(NS(=O)(=O)c3ccc4c(c3)CCCC4)ccc21,-34*,7,1,0,-4
O=C1CN(C(=O)c2cccc(S(=O)(=O)N3CCCC3)c2)c2ccccc2N1,14,1,41*,0,-1
CCc1ccc(NC(=O)CC2C(=O)N(c3cccc(OC)c3)C(=O)N2C2CCCC2)cc1 (stereo not given),-5,0,-1,0,-2
CCc1ccc(S(=O)(=O)Nc2ccc(Br)cn2)cc1,-30*,-4,0,-1,-5
Fc1cc2[nH]c(=S)[nH]c2cc1Cl,-41*,2,-6,-1,-4
CCOC(=O)Cc1ccc(NC(=O)N2CCOc3ccc(C)cc32)cc1,-28,1,1,0,-2
Cc1ccc(S(=O)(=O)n2nc(-c3ccc(Cl)cc3)nc2NCc2ccc(F)cc2)cc1,-48*,11,28,1,2
COC(=O)c1sc2c(c1C)c(=O)n(-c1ccccc1)c(=O)n2CC(=O)Nc1cccc(C)c1,-9,4,5,0,-3
Cc1ccc(C(=O)N(c2ccc(C)cc2)S(=O)(=O)c2ccc(Cl)cc2)cc1,4,0,20,0,-1
Cc1cccc(CCNC(=O)C2CCN(S(=O)(=O)c3cccc4cccnc34)CC2)c1,-5,-1,14,-1,6
COc1cccc(N2C(=O)CSC23C(=O)N(CC(=O)Nc2cc(C)ccc2C)c2ccccc23)c1 (stereo not given),-25,2,-6,0,1
Cc1cc(C)nc(/N=C(\N)Nc2ccc(-c3ccccc3)cc2)n1,0,34*,-9,5,-2
